Data on four molecules can be found in PubChem BioAssay (EPA / NIEHS).

Calls of active or inactive are those of the source. Rule for the calls: active = hit-call score of the fitted dose curve at least 0.9, where 1 is the maximum; inactive = score below 0.9.

What all share (settings): mRNA level, 48 h; actives raise or lower the signal
Read-out in experiment [1]: JUN Transcription Factor, JUN (gene 3725)
Kind of experiment: LTEA_HepaRG_JUN: Life Technologies and Expression Analysis (LTEA) Assay for JUN Transcription Factor using HepaRG (AID 2283513). The essentials: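 Read-out is JUN transcript level by TaqMan qRT-PCR, normalized to ACTB, GAPDH and POLR2A, after 48 h chemical treatment of HepaRG cells. Concentration-response spanned eight half-log points up to 100 uM in 0.5% DMSO.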

Read-out in experiment [2]: Lipase C (LIPC), LIPC (gene 3990)
As to the kind of experiment: LTEA_HepaRG_LIPC: Life Technologies and Expression Analysis (LTEA) Assay for Lipase C (LIPC) using HepaRG (AID 2283514). The method, boiled down:
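HepaRG, 48 h exposure, 8-pt half-log series from 100 uM in 0.5% DMSO, duplicates. Readout: LIPC mRNA by Fluidigm qRT-PCR, housekeeping-normalized (ACTB/GAPDH/POLR2A). Gain or loss fitted bidirectionally against DMSO baseline.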

Read-out in experiment [3]: Lipoprotein lipase (LPL), LPL (gene 4023)
Kind of experiment: LTEA_HepaRG_LPL: Life Technologies and Expression Analysis (LTEA) Assay for Lipoprotein lipase (LPL) using HepaRG (AID 2283515). The essentials:
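HepaRG, 48 h exposure, 8-pt half-log dilutions from 100 uM, 0.5% DMSO vehicle, duplicates; qRT-PCR (Fluidigm array) of LPL mRNA vs housekeeping genes; bidirectional curve fit relative to DMSO baseline.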

Read-out in experiment [4]: MicroRNA 122 (MIR122), gene 406906
Kind of experiment: LTEA_HepaRG_MIR122: Life Technologies and Expression Analysis (LTEA) Assay for MicroRNA 122 (MIR122) using HepaRG (AID 2283516). Note: the transcript read is the microRNA miR-122. The method, boiled down: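 Human liver HepaRG cultures receive test chemicals for 48 h at eight half-log concentrations from 100 uM. Expression is quantified by qRT-PCR with ACTB/GAPDH/POLR2A normalization and fitted bidirectionally against 0.5% DMSO.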

Read-out in the next experiment: MYC, MYC (gene 4609)
As to the kind of experiment: LTEA_HepaRG_MYC: Life Technologies and Expression Analysis (LTEA) Assay for MYC using HepaRG (AID 2283518). The method, boiled down: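 Expression changes were scored by TaqMan qRT-PCR with ACTB, GAPDH and POLR2A normalization. Cultures in serum-free induction medium received duplicate 8-point concentration series, highest 100 uM, for 48 h; DMSO (0.5%) served as baseline.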

Read-out in experiment [5]: matrix metalloproteinase-3 (MMP3), MMP3 (gene 4314)
Kind of experiment: LTEA_HepaRG_MMP3: Life Technologies and Expression Analysis (LTEA) Assay for matrix metalloproteinase-3 (MMP3) using HepaRG (AID 2283519). The essentials: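 qRT-PCR read-out of MMP3 mRNA (normalised to three housekeeping genes) in HepaRG liver cells after 48 h chemical exposure; 8-point half-log series, top 100 uM, 0.5% DMSO vehicle. Bidirectional curve fitting against DMSO baseline.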

Read-out in experiment [6]: Paternally Expressed 10 (PEG10), PEG10 (gene 23089)
Kind of experiment: LTEA_HepaRG_PEG10: Life Technologies and Expression Analysis (LTEA) Assay for Paternally Expressed 10 (PEG10) using HepaRG (AID 2283520).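 For AC50: differentiated HepaRG human liver cells in serum-free induction medium with 0.5% DMSO; PEG10 transcript by qRT-PCR normalised to ACTB GAPDH and POLR2A.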 The essentials:
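Human HepaRG cultures are dosed for 48 h across an eight-point half-log series starting at 100 uM, with 0.5% DMSO as vehicle and baseline. Gain or loss of PEG10 transcript is measured by qRT-PCR and fitted in both directions.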

Read-out in experiment [7]: Protein phosphatase 2A (PPP2R4), PTPA (gene 5524)
As to the kind of experiment: LTEA_HepaRG_PPP2R4: Life Technologies and Expression Analysis (LTEA) Assay for Protein phosphatase 2A (PPP2R4) using HepaRG (AID 2283522). The essentials: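 Cells were plated, cultured 48 h, switched to serum-free induction medium, then dosed for 48 h (8 points, max 100 uM, 0.5% DMSO). RNA was isolated and PPP2R4 expression measured by TaqMan qRT-PCR.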

Read-out in experiment [8]: solute carrier (SLC22A1), SLC22A1 (gene 6580)
Kind of experiment: LTEA_HepaRG_SLC22A1: Life Technologies and Expression Analysis (LTEA) Assay for solute carrier (SLC22A1) using HepaRG (AID 2283524).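 For AC50: differentiated human HepaRG liver cells in serum-free induction medium.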 The method, boiled down:
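qRT-PCR readout (TaqMan, Fluidigm arrays) of SLC22A1 transcript, normalized to three housekeeping genes; bidirectional curve fit relative to 0.5% DMSO vehicle. Differentiated human HepaRG cells, 48 h chemical exposure, top concentration 100 uM, half-log steps, eight points.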

Read-out in experiment [9]: Pyruvate Dehydrogenase Kinase 4 (PDK4), PDK4 (gene 5166)
As to the kind of experiment: LTEA_HepaRG_PDK4: Life Technologies and Expression Analysis (LTEA) Assay for Pyruvate Dehydrogenase Kinase 4 (PDK4) using HepaRG (AID 2283525). The essentials: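 HepaRG (human liver line), 48 h chemical exposure, 8-pt half-log CRC top 100 uM, 0.5% DMSO vehicle, duplicates. Readout: TaqMan qRT-PCR of PDK4 mRNA, housekeeping-normalized; gain/loss fit relative to DMSO baseline.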

Read-out in experiment [10]: NAD(P)H dehydrogenase [quinone] 1 (NQO1), NQO1 (gene 1728)
Kind of experiment: LTEA_HepaRG_NQO1: Life Technologies and Expression Analysis (LTEA) Assay for NAD(P)H dehydrogenase [quinone] 1 (NQO1) using HepaRG (AID 2283526). The method, boiled down:
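Transcript induction or suppression is quantified by qRT-PCR in human HepaRG liver cells dosed for 48 hours. Eight half-log concentrations topping at 100 uM are used, with 0.5% DMSO as vehicle and baseline.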

Read-out in experiment [11]: Nuclear factor erythroid 2-related factor 2 (Homo sapiens) (UniProt Q16236)
Kind of experiment: LTEA_HepaRG_NFE2L2: Life Technologies and Expression Analysis (LTEA) Assay for Nuclear factor erythroid 2-related factor 2 (NFE2L2) Transcription Factor using HepaRG (AID 2283527). The method, boiled down:
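HepaRG, 48 h dosing, 8-pt half-log series from 100 uM in 0.5% DMSO, duplicates. Read-out: NFE2L2 mRNA by qRT-PCR (ACTB/GAPDH/POLR2A normalization). Bidirectional curve fit vs DMSO baseline.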

Read-out in experiment [12]: succinate dehydrogenase complex iron sulfur subunit B (SDHB), SDHB (gene 6390)
As to the kind of experiment: LTEA_HepaRG_SDHB: Life Technologies and Expression Analysis (LTEA) Assay for succinate dehydrogenase complex iron sulfur subunit B (SDHB) using HepaRG (AID 2283528). The essentials:
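SDHB transcript level read by TaqMan qRT-PCR, housekeeping-normalised (ACTB, GAPDH, POLR2A), after 48 h chemical treatment of plated HepaRG cells; eight concentrations top 100 uM, half-log steps, 0.5% DMSO, duplicates; fitted both directions against DMSO.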

Read-out in experiment [13]: Signal transducer and activator of transcription 3 (Homo sapiens) (UniProt P40763)
As to the kind of experiment: LTEA_HepaRG_STAT3: Life Technologies and Expression Analysis (LTEA) Assay for Signal transducer and activator of transcription (STAT3) using HepaRG (AID 2283529). The method, boiled down:
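HepaRG, 48 h exposure, 8-pt half-log series (top 100 uM), 0.5% DMSO vehicle, duplicates. Readout: STAT3 transcript by Fluidigm qRT-PCR, housekeeping-normalized; bidirectional fit vs DMSO baseline.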

Read-out in experiment [14]: sulfotransferase 2A1 (SULT2A1), SULT2A1 (gene 6822)
Kind of experiment: LTEA_HepaRG_SULT2A1: Life Technologies and Expression Analysis (LTEA) Assay for sulfotransferase 2A1 (SULT2A1) using HepaRG (AID 2283531). The method, boiled down:
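Gene-expression endpoint in a human liver cell line: SULT2A1 mRNA change after 48 h chemical treatment, curves fitted in both directions relative to 0.5% DMSO vehicle. Concentrations spanned eight half-log steps from 100 uM.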

Read-out in experiment [15]: Transforming Growth Factor (TGFA), TGFA (gene 7039)
As to the kind of experiment: LTEA_HepaRG_TGFA: Life Technologies and Expression Analysis (LTEA) Assay for Transforming Growth Factor (TGFA) using HepaRG (AID 2283532). The method, boiled down: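 qRT-PCR read-out of TGFA transcript, normalized to three housekeeping genes, fitted bidirectionally against 0.5% DMSO baseline. Human HepaRG cultures received chemicals for 48 h at eight half-log concentrations, top 100 uM.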

Read-out in experiment [16]: Phosphatase and tensin (PTEN), PTEN (gene 5728)
Kind of experiment: LTEA_HepaRG_PTEN: Life Technologies and Expression Analysis (LTEA) Assay for Phosphatase and tensin (PTEN) using HepaRG (AID 2283523). The essentials: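 HepaRG, 48 h exposure, 8-pt half-log series from 100 uM top, 0.5% DMSO vehicle, duplicates. Readout: Fluidigm qRT-PCR of PTEN transcript; housekeeping normalization (ACTB, GAPDH, POLR2A). Gain or loss fitted relative to DMSO baseline.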

Read-out in experiment [17]: Nuclear factor NF-kappa-B p105 subunit (Homo sapiens) (UniProt P19838)
Kind of experiment: LTEA_HepaRG_NFKB1: Life Technologies and Expression Analysis (LTEA) Assay for Nuclear Factor Kappa B Subunit 1 (NFKB1) using HepaRG (AID 2283521).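 Note: differentiated human HepaRG liver cells in serum-free induction medium.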 The essentials: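 NFKB1 transcript was measured by TaqMan qRT-PCR on Fluidigm arrays, normalised to three housekeeping genes and fitted in both directions against 0.5% DMSO. HepaRG cells were dosed in duplicate for 48 h in serum-free induction medium, eight half-log steps from 100 uM.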

Read-out in experiment [18]: solute carrier (SLCO1B1), SLCO1B1 (gene 10599)
Kind of experiment: LTEA_HepaRG_SLCO1B1: Life Technologies and Expression Analysis (LTEA) Assay for solute carrier (SLCO1B1) using HepaRG (AID 2283530). The essentials:
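Human HepaRG cultures treated for 48 h with an eight-concentration half-log series topping at 100 uM; SLCO1B1 measured by qRT-PCR and fitted bidirectionally relative to DMSO.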

Read-out in experiment [19]: matrix metalloproteinase-10 (MMP10), MMP10 (gene 4319)
As to the kind of experiment: LTEA_HepaRG_MMP10: Life Technologies and Expression Analysis (LTEA) Assay for matrix metalloproteinase-10 (MMP10) using HepaRG (AID 2283517). The essentials:
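Transcript levels come from Fluidigm qRT-PCR normalized to three housekeeping genes, with curves fitted bidirectionally against 0.5% DMSO. Human HepaRG cells were dosed for 48 hours at concentrations up to 100 uM.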

By AC50 is commonly meant the concentration at which the activity in the assay is half-maximal.

Chain of Signal transducer and activator of transcription 3 (Homo sapiens) (P40763 whole entry, looked up): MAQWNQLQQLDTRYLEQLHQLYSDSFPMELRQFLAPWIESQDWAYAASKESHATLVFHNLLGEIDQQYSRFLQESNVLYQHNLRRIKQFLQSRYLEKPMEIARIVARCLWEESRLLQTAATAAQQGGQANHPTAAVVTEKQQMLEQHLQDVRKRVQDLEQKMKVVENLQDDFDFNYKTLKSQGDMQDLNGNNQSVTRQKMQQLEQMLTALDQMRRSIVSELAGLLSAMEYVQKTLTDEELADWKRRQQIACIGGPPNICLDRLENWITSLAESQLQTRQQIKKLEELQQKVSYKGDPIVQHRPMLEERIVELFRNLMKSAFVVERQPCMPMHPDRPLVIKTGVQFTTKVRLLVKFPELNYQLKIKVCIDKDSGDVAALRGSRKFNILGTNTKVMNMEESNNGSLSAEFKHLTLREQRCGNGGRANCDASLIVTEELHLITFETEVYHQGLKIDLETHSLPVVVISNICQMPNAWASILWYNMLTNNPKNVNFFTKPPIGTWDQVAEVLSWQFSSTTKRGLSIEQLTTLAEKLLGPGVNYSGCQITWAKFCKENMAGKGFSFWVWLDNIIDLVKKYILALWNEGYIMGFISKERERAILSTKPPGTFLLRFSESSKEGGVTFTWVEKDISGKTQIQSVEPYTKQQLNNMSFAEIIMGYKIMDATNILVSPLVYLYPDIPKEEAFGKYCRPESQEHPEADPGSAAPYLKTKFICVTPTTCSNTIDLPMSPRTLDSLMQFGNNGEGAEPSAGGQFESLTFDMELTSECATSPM
Chain of Nuclear factor erythroid 2-related factor 2 (Homo sapiens) (Q16236 whole entry, looked up): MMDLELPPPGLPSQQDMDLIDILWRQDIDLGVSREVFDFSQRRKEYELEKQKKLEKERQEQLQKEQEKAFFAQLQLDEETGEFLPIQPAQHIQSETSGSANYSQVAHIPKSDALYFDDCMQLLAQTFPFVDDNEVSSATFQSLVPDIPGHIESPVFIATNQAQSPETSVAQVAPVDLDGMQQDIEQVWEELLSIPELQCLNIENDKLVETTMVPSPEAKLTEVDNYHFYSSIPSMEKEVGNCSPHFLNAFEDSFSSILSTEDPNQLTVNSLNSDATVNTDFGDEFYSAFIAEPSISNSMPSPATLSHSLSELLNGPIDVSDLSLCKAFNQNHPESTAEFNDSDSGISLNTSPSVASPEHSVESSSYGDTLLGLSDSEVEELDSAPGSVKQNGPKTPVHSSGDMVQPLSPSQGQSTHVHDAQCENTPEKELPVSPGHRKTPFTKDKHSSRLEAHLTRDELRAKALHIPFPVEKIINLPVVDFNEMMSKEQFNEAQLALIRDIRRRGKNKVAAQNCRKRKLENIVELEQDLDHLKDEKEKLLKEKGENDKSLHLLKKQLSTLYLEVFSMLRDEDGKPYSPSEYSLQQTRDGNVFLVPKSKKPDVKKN
Chain of Nuclear factor NF-kappa-B p105 subunit (Homo sapiens) (P19838 whole entry, looked up): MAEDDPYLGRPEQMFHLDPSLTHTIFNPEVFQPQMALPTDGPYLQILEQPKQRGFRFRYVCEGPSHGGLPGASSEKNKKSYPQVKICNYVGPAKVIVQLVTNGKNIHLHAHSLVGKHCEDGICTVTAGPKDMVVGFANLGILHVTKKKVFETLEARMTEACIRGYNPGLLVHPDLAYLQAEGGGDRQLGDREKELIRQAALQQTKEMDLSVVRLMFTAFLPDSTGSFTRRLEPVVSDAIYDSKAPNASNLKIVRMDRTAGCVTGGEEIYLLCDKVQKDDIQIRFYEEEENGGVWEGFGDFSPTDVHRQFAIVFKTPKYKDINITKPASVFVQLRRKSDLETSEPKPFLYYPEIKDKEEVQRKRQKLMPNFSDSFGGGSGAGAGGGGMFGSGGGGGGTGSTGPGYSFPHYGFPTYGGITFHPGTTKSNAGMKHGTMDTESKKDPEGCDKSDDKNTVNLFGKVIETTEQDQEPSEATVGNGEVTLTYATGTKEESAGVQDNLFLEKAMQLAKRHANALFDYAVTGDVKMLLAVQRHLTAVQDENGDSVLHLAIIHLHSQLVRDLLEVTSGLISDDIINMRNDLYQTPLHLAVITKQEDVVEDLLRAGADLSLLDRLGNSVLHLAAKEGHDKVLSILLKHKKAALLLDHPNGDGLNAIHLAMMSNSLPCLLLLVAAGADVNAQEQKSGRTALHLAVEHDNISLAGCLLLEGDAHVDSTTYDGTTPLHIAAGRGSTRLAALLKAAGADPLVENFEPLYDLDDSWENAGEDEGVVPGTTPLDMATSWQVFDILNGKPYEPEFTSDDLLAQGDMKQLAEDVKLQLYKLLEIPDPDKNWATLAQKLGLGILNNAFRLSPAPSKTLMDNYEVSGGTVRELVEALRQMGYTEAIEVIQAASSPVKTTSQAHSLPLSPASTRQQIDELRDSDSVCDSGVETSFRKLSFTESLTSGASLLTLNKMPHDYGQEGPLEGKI

`O=C(O)C1C2CCC(O2)C1C(=O)O` (stereo not drawn): the half-maximal activity concentration (AC50) is 24.7 µM (active) in experiment [1]; 82.6 µM (active) in experiment [2]; 74.4 µM (active) in [4]; 27.7 µM (active) in experiment [5]; 85.7 µM (active) in experiment [6]; 70.7 µM (active) in [8]. The half-maximal activity concentration (AC50) in experiment [14] was 76 µM (active). The outcome in [3] is “inactive”; in the experiment with MYC, MYC (gene 4609), “inactive”; in [7], “inactive”; in [9], “inactive”; in experiment [10] it was “inactive”; in experiment [11], “inactive”. Further, the molecule was called inactive in experiment [12], in [13] and in [15].
For `CCOc1cccc(C2(N3CCN(c4ccccc4)CC3)CCC(C)CC2)c1` (stereo not drawn), the outcome in [1] was “inactive”; in experiment [2], “inactive”; in [3], “inactive”; in experiment [4] it was “inactive”; with MYC, MYC (gene 4609), “inactive”; in experiment [6], “inactive”. The molecule was called inactive in experiment [7], in experiment [16], in [9], in [10], in experiment [11] and in experiment [12]. The result in experiment [13], in experiment [14] and in experiment [15] was inactive. For the same molecule, in experiment [5], the AC50 is 89.9 µM (active).
With `O=Cc1ccco1`, the outcome in experiment [1] was “inactive”; in experiment [2], “inactive”; in experiment [3], “inactive”; in experiment [4], “inactive”; in the experiment with MYC, MYC (gene 4609) it was “inactive”; in [5], “inactive”. Moreover, the result in experiment [6], in [17], in experiment [7], in [9], in experiment [10] and in experiment [11] was inactive. Besides, the molecule was called inactive in experiment [12], in [13], in [18], in experiment [14] and in experiment [15].
Take `CCN(CC)CCO`: the outcome in [1] was “inactive”; in experiment [2] it was “inactive”; in [4] it was “inactive”; in [19], “inactive”; in the experiment with MYC, MYC (gene 4609), “inactive”; in experiment [5], “inactive”. The call in experiment [6], in experiment [17], in [7], in [16], in [8] and in [9] was inactive. For the same molecule, the molecule was classed as inactive in [10], in [11], in experiment [12], in [13], in experiment [18] and in [14]. The molecule was classed as inactive in [15].
